# From PubChem BioAssay
# Rtt109 Vps75 – inhibitors of C. albicans Rtt109/Vps75 HAT, primary screen, biochemical, ThioGlo CoA-SH fluorescence, plate reader. purified Rtt109/Vps75, 4 h. inhibition, % at 34.9 µM. hit rate 0.16% among 330,000. AID 540336, 2011;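 active = inhibition of at least 50% in every replicate; inconclusive = best replicate reaches 50% inhibition but some replicates fall short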
# Target sequence (Q5AAJ8 whole entry, looked up): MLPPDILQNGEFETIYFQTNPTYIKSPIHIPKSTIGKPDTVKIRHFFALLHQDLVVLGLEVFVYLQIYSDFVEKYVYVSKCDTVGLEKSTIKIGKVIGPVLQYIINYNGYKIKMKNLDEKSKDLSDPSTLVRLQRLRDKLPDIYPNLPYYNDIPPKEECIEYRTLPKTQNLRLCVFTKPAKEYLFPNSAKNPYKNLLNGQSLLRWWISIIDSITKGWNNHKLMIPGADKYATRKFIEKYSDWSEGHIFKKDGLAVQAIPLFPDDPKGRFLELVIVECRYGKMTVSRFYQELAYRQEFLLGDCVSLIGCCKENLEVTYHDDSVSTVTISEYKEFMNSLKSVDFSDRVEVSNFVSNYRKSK
# DENV2 CPE rescue – inhibitors of DENV2 cytopathic effect, primary screen, cell-based, plate reader, single concentration; DENV2-infected cells, cytopathic effect rescue; CPE inhibition, % at 9.99 µM; hit rate 1.7% among 350,000; in the data active = CPE inhibition above about 20%, passing the limit was not always enough; inconclusive = no clear call, values can overlap the other calls; tested in BHK-21 cells
# PglD DTNB – C. jejuni PglD acetyltransferase inhibitors, primary screen, biochemical, DTNB colorimetric, single point; UDP-N-acetylbacillosamine N-acetyltransferase PglD (Campylobacter jejuni); purified PglD enzyme, DTNB colorimetric CoA detection; inhibition, % at 12.5 µM; hit rate 0.098% among 360,000; in the data active = inhibition above about 16%, passing the limit was not always enough; inconclusive = no clear call, values can overlap the other calls
# Glyco luc inh – increase of ERlucT glycosylation luciferase signal, primary screen, N-linked glycosylation inhibitor project, D54 ERlucT cells, luminescence, set 2 | D54 ERlucT glycosylation luciferase reporter, 24 h; percent of 100 nM tunicamycin response | reporter increase, % at 12.5 µM | hit rate 0.23% among 360,000 | AID 588692, 2011;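 active = mean luciferase reporter signal, scaled so untreated is 0 and the glycosylation-blocking control 100, at or above a set limit in every replicate; inconclusive = mean reaches the limit but not every replicate does; inactive = mean below the limit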;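 also: luciferase carries N-glycosylation sites so blocking glycosylation raises the light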
# Numbers stand for hits; 0 = inactive; ? = inconclusive; - = no result shown; ! = not active in a repeat. Only a selection was taken, and hits are over-represented in it overall.
SMILES,Rtt109 Vps75,DENV2 CPE rescue,PglD DTNB,Glyco luc inh
C[C@H](CO)N1C[C@H](C)[C@@H](CN(C)Cc2ccc(C(=O)Nc3ccccc3N)cc2)Oc2ccc(NC(=O)Nc3ccc(C(F)(F)F)cc3)cc2C1=O,-,0,0,-
Cc1ccccc1NC(=O)CSC(N)=O,?,-,0,0
CCCNC(=O)C[C@H]1CC[C@H]2[C@@H](COC[C@@H](O)CN2CC2CCCCC2)O1,-,0,0,-
O=C(C[C@@H]1C[C@@H]2c3cc(NC(=O)C4CCOCC4)ccc3O[C@@H]2[C@H](CO)O1)NCCc1ccccc1,-,0,0,-
COC(=O)COc1ccc2c(c1)O/C(=C\c1cccc([N+](=O)[O-])c1)C2=O,0,0,0,0
CCOC(=O)C1=CN(Cc2ccco2)S(=O)(=O)NC1c1cccc(OC)c1 (centres undefined),0,0,0,0
Cc1noc(C)c1NC(=O)N(C)C[C@H]1Oc2ccc(NC(=O)Nc3ccccc3)cc2C(=O)N([C@@H](C)CO)C[C@@H]1C,-,0,0,-
COc1ccccc1-c1ccc([C@H]2[C@@H](CO)N[C@@H]2CNC(=O)C2CCCC2)cc1,-,25,-,-
CO/N=C/C(C#N)=C/c1cc(C(=O)c2ccccc2)cn1C,0,46.3,-,0
CC(C)NC(=O)Nc1ccc2c(c1)C(=O)N([C@@H](C)CO)C[C@H](C)[C@H](CN(C)S(=O)(=O)c1cn(C)cn1)OCCCC[C@@H](C)O2,-,0,0,-
CCCNC(=O)[C@H]1[C@H](CO)[C@H]2Cn3c(ccc(C4=CCCC4)c3=O)[C@@H]1N2CCC(F)(F)F,-,0,0,-
COc1cc(C2NC(=O)C(C#N)=C(S)N2c2ccc(C)cc2)ccc1OC(C)C (centres undefined),?,-,0,0
C[C@@H]1CN([C@H](C)CO)S(=O)(=O)c2ccc(C3=CCCC3)cc2O[C@H]1CN(C)C(=O)c1ccccn1,-,0,0,-
COC(=O)c1ccc(=O)c2nc3/c(=C/O)c(O)cc(=O)c3[nH]c12,0,42,0,0
CC(=O)NC(c1cccc(F)c1)c1nc(-c2ccc(N(C)C)cc2)cs1 (centres undefined),-,26,0,0
Cc1noc(C)c1NC(=O)Nc1ccc2c(c1)C(=O)N([C@@H](C)CO)C[C@H](C)[C@@H](CN(C)C(=O)CCCN(C)C)OCCCC[C@@H](C)O2,-,86,0,-
C[C@H]1CN([C@@H](C)CO)C(=O)c2cc(-c3cccc(C(=O)N(C)C)c3)cnc2O[C@@H]1CN(C)C,-,0,0,-
COc1ccc2c3c([nH]c2c1)[C@H](CO)N(C(C)=O)CC31CN(C(=O)c2cccc(F)c2)C1,-,83,-,-
COCC(=O)Nc1ccc2c(c1)[C@@H]1C[C@H](CC(=O)N3CCc4ccccc4C3)O[C@@H](CO)[C@@H]1O2,-,0,0,-
C[C@H](O)[C@@H]1CN2CCc3c([nH]c4ccccc34)[C@@H]2C[C@@H]1N(C)C(=S)Nc1ccc(C#N)cc1,-,25,0,0
Cc1nc(C(F)(F)F)ccc1C(=O)N1CCC1(C)C(=O)NS(=O)(=O)c1ccc(C#N)cc1 (centres undefined),-,31,0,0
O=C(CSc1nncn1-c1ccccc1)NC1CCCc2ccccc21 (centres undefined),-,0,-,0
COc1ccc(NC(=O)N(C)C[C@H]2Oc3ccc(NC(=O)C4CC4)cc3CC(=O)N([C@H](C)CO)C[C@@H]2C)cc1,-,24.2,0,-
COc1ccc2c3c([nH]c2c1)[C@@H](CO)N(C(=O)CN1CCOCC1)CC31CN(Cc2ccccc2)C1,-,40,-,-
CCC(=O)N(CC)C[C@@H]1[C@@H](c2ccccc2)[C@H](CO)N1C(C)=O,-,20,0,-
SMILES,Rtt109 Vps75,DENV2 CPE rescue,PglD DTNB,Glyco luc inh
CCC(=O)Nc1ccc2c(c1)OC[C@@H](C)N(C(=O)c1ccccn1)C[C@@H](C)[C@H](OC)CN(C)C2=O,-,25.8,0,-
Cc1noc(C)c1NC(=O)Nc1ccc2c(c1)CC(=O)N([C@H](C)CO)C[C@@H](C)[C@@H](CN(C)C(=O)Nc1ccccc1)O2,-,0,0,-
O=C1CCN(CCc2ccccc2)CCN1[C@H](COc1ccccc1)c1ccccc1,0,99,0,0
C[C@@H]1CN([C@H](C)CO)C(=O)c2c(c3ccccc3n2C)-c2ccccc2CO[C@H]1CN(C)Cc1ccc2c(c1)OCCN2C,-,27.7!,0,0
COC(=O)[C@]12CCCCC=C1N(Cc1cccc3ccccc13)C(=O)[C@H](CC(=O)N1CCSCC1)C2,-,32.1,-,-
COCC#Cc1ccc2c(c1)O[C@@H](CN(C)Cc1ccccc1)[C@@H](C)CN([C@@H](C)CO)S2(=O)=O,-,0,0,-
C[C@H](CO)N1C[C@H](C)[C@H](CN(C)Cc2ccc3c(c2)OCCN3C)OCc2ccccc2-c2c(n(C)c3ccccc23)C1=O,-,0,-,-
O=C(NC1CCC1)[C@@H]1[C@@H](CO)[C@@H]2Cn3c(cccc3=O)[C@H]1N2CC1CCCCC1,-,0,0,-
C[C@H](CO)N1C[C@H](C)[C@H](CN(C)C(=O)Nc2ccc(F)cc2)Oc2ncc(C3=CCCCC3)cc2C1=O,-,33,0,-
O=C1c2cccc3c(O)ccc(c23)C(=O)N1Cc1ccco1,0,24,0,0
CC(=O)N1C[C@H]2CON(C)[C@H]2C[C@H]1c1cccc(-c2ccccc2)c1,0,0,0,0
Cc1ccnc(NC(=O)c2ccc(Cl)c(S(=O)(=O)N3CCCC3)c2)c1,0,61,-,0
COc1cccc(-c2ccc3c(c2)[C@H]2[C@H](CCN2S(=O)(=O)c2ccccc2C)[C@@H](CO)N3)c1,-,0,0,-
O=C([C@@H]1[C@@H](CO)[C@@H]2Cn3c(cccc3=O)[C@H]1N2C(=O)CC1CC1)N1CCCCC1,-,148,0,-
